Measurements reported in PubChem BioAssay AID1159580 (chemical genetic matrix, 2015).
About 2,000 (36%) of roughly 5,500 compounds were called active. Not shown: some 18% with an inconclusive outcome. Rule as the data show it: active = normalized growth mostly below about 0.91 (no sharp cut-off); inconclusive = no clear call, values can overlap the other calls; inactive = mostly above about 0.92. The list shows a part of the results.

Assay: chemical genetic growth profiling, strain panel (AID 1159580);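 also: tested at 20 µM; growth read once vehicle control cultures reached saturation at 30 °C; 1 = growth at the plate median or of vehicle wells; lower values mean less growth of the strain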
Conditions: S. cerevisiae deletion strains, growth OD

Measured: normalized growth

Cc1cc(C2=CSC3=NCCN23)ccc1Cl
inactive: locus YAL013W, strain DEP1, hits give low values 0.99 | locus YBR229C, strain ROT2, hits give low values 1.01 | locus YDL101C, strain DUN1, hits give low values 0.974 | locus YDL134C, strain PPH21, hits give low values 0.989 | locus YDR150W, strain NUM1, hits give low values 0.974 | locus YEL061C, strain CIN8, hits give low values 1 | locus YGR078C, strain PAC10, hits give low values 0.989 | locus YHR030C, strain SLT2, hits give low values 0.872 | locus YHR087W, strain rtc3, hits give low values 1.01 | locus YJL187C, strain SWE1, hits give low values 1 | locus YJR043C, strain POL32, hits give low values 0.999 | locus YJR075W, strain HOC1, hits give low values 0.982 | locus YLR039C, strain RIC1, hits give low values 1.02 | locus YLR058C, strain SHM2 (second series), hits give low values 0.996 | locus YLR085C, strain ARP6, hits give low values 0.933 | locus YLR262C, strain YPT6, hits give low values 1.03 | locus YML094W, strain GIM5, hits give low values 0.99 | locus YMR219W, strain ESC1, hits give low values 0.987 | locus YMR263W, strain SAP30, hits give low values 0.998 | locus YNL153C, strain GIM3, hits give low values 0.992 | locus YNL298W, strain CLA4 (second series), hits give low values 0.946 | locus YNL322C, strain KRE1, hits give low values 0.989 | locus YNR030W, strain Alg12, hits give low values 0.994 | locus YOL006C, strain TOP1, hits give low values 0.752 | locus YPL055C, strain LGE1, hits give low values 1.02 | locus YPL241C, strain CIN2, hits give low values 0.975 | locus YPR135W, strain CTF4, hits give low values 0.709
